Among the data in PubChem BioAssay (NCI) are growth values, retold here.

Common to all, as to experiment: NCI-60 one-dose screen, 48 h (100 = growth as untreated, 0 = no growth, -100 = all killed)
What all share (conditions): 10 µM unless noted

In experiment [1] the test system is DU-145 prostate.
Experiment [2] deals with K-562 leukemia.
The test system of experiment [3] is MALME-3M melanoma.
Experiment [4] concerns MDA-MB-231 breast.
Experiment [5] concerns RXF 393 renal.
Experiment [6] concerns SF-268 CNS.
For experiment [7], the system named is SF-295 CNS.
Experiment [8] relates to SF-539 CNS.
For experiment [9], the system named is UACC-257 melanoma.
The test system of experiment [10] is M14 melanoma.
The subject of experiment [11] is HCT-15 colon.
Experiment [12] relates to HT29 colon.
Experiment [13] concerns SNB-75 CNS.
Experiment [14] deals with SNB-19 CNS.
Experiment [15] relates to U251 CNS.
Experiment [16] deals with PC-3 prostate.
Experiment [17] deals with SK-MEL-5 melanoma.
Experiment [18] concerns UACC-62 melanoma.
Experiment [19] relates to LOX IMVI melanoma.
The test system of experiment [20] is SK-MEL-28 melanoma.

About 83,000 compounds went through this panel and 20% of them were active in at least one assay; those are over-represented in the sample as a whole.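 Percent growth is the endpoint: 0 to 100 indicates growth inhibition (40 means 60% inhibition), 0 means no net growth, and negative values indicate cell death.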 Unmarked numbers belong to inactive results. Activity calls are given as the source filed them. The calls were made as follows: active = growth percent below 10; inactive = the rest.

As for `FC(F)(F)c1ccc(CNc2ccc(Cc3c[nH]c4ncc(Cl)cc34)cn2)cn1`, the growth in experiment [1] is 61.2%; in [2] it was 12.4%; in experiment [3], 15.9%; in [4], 24.5%; in experiment [5], -7.15% (active); in [6], 27.7%. Further, the growth in experiment [7] was 13.6%; in [8], 19.3%; in experiment [9], 7.18% (active); in experiment [10], 11.5%; in [11], 19.9%; in [12] it was 2.92% (active). The growth was 9.21% (active) in experiment [13]; 37% in experiment [14]; 18.2% in [15]; 18.3% in experiment [16]; -59.8% (active) in experiment [17]; 6.74% (active) in [18]. In addition, the growth in experiment [19] was 15.2%; in [20] it was 17.8%.

Turning to `CCCCCC(=O)OCc1ccc(Cl)c(Cl)c1`, the growth in experiment [1] was 105%; in [2], 98.8%; in experiment [3] it was 90.4%; in experiment [4] it was 110%; in experiment [5], 116%; in experiment [6] it was 99.3%. Moreover, the growth in [7] was 108%; in experiment [8], 105%; in experiment [9] it was 103%; in [10] it was 104%; in experiment [11], 109%; in experiment [12] it was 109%. Further, the growth was 96.5% in [13]; 105% in [14]; 98.2% in experiment [15]; 96.3% in [16]; 108% in experiment [17]; 106% in experiment [18]. Besides, the growth was 96% in [19] and 111% in [20].

Turning to `c1cn2cc(-c3ccc4cn[nH]c4c3)nc(Nc3ccc(N4CCOCC4)cc3)c2n1`, the growth is 53.3% in [1]; 65.9% in experiment [2]; 74.8% in experiment [3]; 55.1% in experiment [4]; 12.4% in [5]; 34.9% in experiment [6]. The growth was 66.4% in experiment [7]; 46.9% in experiment [8]; 62.6% in experiment [9]; 55.1% in experiment [10]; 66.5% in experiment [11]; 32.7% in experiment [12]. Further, the growth is -3.9% (active) in experiment [13]; 50.3% in experiment [14]; 41.5% in experiment [15]; 43.3% in [16]; 71.4% in experiment [17]; 53.3% in experiment [18]. The values for the growth in experiment [19] and in experiment [20] were 56.4% and 63%, respectively.

As for `CN1CCN(CC(=O)Nc2ccc(-c3nc4ccccc4s3)cc2)CC1`, the growth in experiment [1] was 85.2%; in experiment [2], 41.8%; in [3], 98.3%; in experiment [4], 59.8%; in experiment [5], 54.3%; in experiment [6], 83%. The growth was 91.1% in [7]; -31.9% (active) in [8]; 105% in experiment [9]; 67.6% in [10]; 52.9% in experiment [11]; 39.6% in [12]. Moreover, the growth was 73.1% in experiment [13]; 89.7% in experiment [14]; 67.5% in [15]; 83.6% in experiment [16]; 73.7% in experiment [17]; -35.8% (active) in experiment [18]. The growth in [19] was -33.7% (active); in [20] it was 33.8%.

For `CCN1CCN(CCCN(C[C@H]2Cc3ccccc3CN2)[C@H]2CCCc3cccnc32)CC1`, the growth in experiment [1] was 96.7%; in experiment [2] it was 63.5%; in experiment [3], 113%; in [4], 77.4%; in experiment [5], 93.8%; in [6] it was 75.9%. Further, the growth is 90.7% in [7]; 94.2% in experiment [8]; 80.4% in experiment [9]; 87.3% in [10]; 72.5% in experiment [11]; 75.2% in [12]. In addition, the growth is 84.8% in [13]; 84.9% in [14]; 79.2% in experiment [15]; 77.3% in experiment [16]; 97.7% in experiment [17]; 106% in [18]. Also, the growth is 74.3% in experiment [19] and 108% in experiment [20].

For the compound `Nc1cc(C(F)(F)F)c(-c2cc(N3CCOCC3)nc(N3CCOCC3)n2)cn1`, the growth in experiment [1] is 3.11% (active); in experiment [2], 0.801% (active); in experiment [3], -60.8% (active); in [4], -1.72% (active); in [5], -39.7% (active); in experiment [6], 6.65% (active). For the same compound, the growth in experiment [7] is -46.8% (active); in [8] it was -57% (active); in experiment [9], -49.5% (active); in [10], -62.1% (active); in experiment [11] it was -10% (active); in experiment [12], -29.2% (active). For the same compound, the growth in [13] is -69% (active); in experiment [14], 0.838% (active); in [15] it was -2.08% (active); in [16], -10.4% (active); in experiment [17] it was -75.5% (active); in experiment [18] it was -72.7% (active). In addition, the growth was -44.6% (active) in experiment [19] and -47.5% (active) in experiment [20].

On to `CCCCCCCC12Cc3ccccc3C1=Nc1c(c3ccccc3n1C)C2=O` (stereo not given), for which the growth in [1] is 120%; in experiment [2], 85.9%; in experiment [3], 95.2%; in [4] it was 82.4%; in experiment [5], 104%; in [6] it was 100%. Further, the growth in [7] was 97.4%; in experiment [8] it was 111%; in experiment [9], 82.3%; in experiment [10], 95.3%; in experiment [11], 91.7%; in experiment [12], 58.8%. The growth in [13] was 89.2%; in experiment [14], 95%; in experiment [15], 88.5%; in experiment [16], 78.2%; in experiment [17] it was 90.8%; in experiment [18], 74.8%. Also, the figures for the growth in experiment [19] and in experiment [20] were 87.8% and 113%, respectively.
